Out of some 390,000 compounds screened, about 35 (0.009%) were called active. Another 6% or so got no clear call; they are omitted. The call rests on the fitted dose curve; in most records, active means well fitted inhibition curve with a large enough effect in the polarisation, with a control signal flat (not every such curve was filed as active); inconclusive means small, poorly fitted or top-dose-only effect, or effect the other way, or a change in a side signal; inactive means no such curve, though single readings can be large or run the other way; the % refers to the polarisation. The entries come from a sample that favours actives as a whole.
Target: Peptidyl-prolyl cis-trans isomerase NIMA-interacting 1 (Homo sapiens) (UniProt Q13526)
Assay: qHTS Assay to Find Inhibitors of Pin1
Settings: Pin1 FP peptide displacement, HiFluor488, 10 min; series mostly up to 115 µM
Excerpt: NIH Molecular Libraries Probe Production Network [MLPCN]
NIH Chemical Genomics Center [NCGC]
The unique chemical properties of Pro allow for the adoption of two completely distinct amide bond conformations (cis and trans). Peptidyl-prolyl cis/trans isomerases (PPIases) are evolutionary conserved enzymes that catalyze cis/trans isomerization of peptidyl-prolyl peptide bonds. Distinct from all other PPIases such as cyclophilins and FK506-binding proteins (FKBPs), Pin1 binds a subset of phos.Ser/Thr-Pro-containing proteins using its protein-targeting WW domain and isomerizes only specific phos.Ser/Thr-Pro bonds, which cannot be effectively catalyzed by other known PPIases.
Pin1-catalyzed conformational regulation can control a spectrum of activities of many key regulators in diverse cellular processes such as cell growth, genotoxic and other stress responses, immune response, germ cell development, neuronal differentiation and survival. Pin1 has emerged as a novel molecular timer that modulates its multiple targets at various steps of a given cellular process to synergistically control the amplitude and duration of a cellular response or process. Importantly, Pin1 is tightly regulated by multiple levels and its deregulation has an important role in a growing number of pathological conditions, including cancer, Alzheimer's disease, aging, asthma and microbial infection, providing a potentially new therapeutic option.
The goal of this screen is to find small-molecule inhibitors of Pin1 using a fluorescence polarization competition assay. A HiFluor-488-labeled peptide binds to the active site of Pin1 and can be displaced by compounds. Compounds were screened as a concentration-titration series that ranged from 57 uM to 0.7 nM.
NCGC Assay Protocol Summary:
Pin1 (0.6 uM) was dispensed into black, solid 1536-well plates at 2 uL/well in 10 mM HEPES (pH 7.5), 10 mM NaCl, 0.01% Tween20, 1 mM DTT, and 1% glycerol. Then, 23 nL of compounds or DMSO were delivered to each well using a pin tool. Two uL of Pin1-1b-HiFluor488 peptide (10 mM HEPES (pH 7.5), 10 mM NaCl, 0.01% Tween20, 1 mM DTT, and 1% glycerol, 0.02 uM Pin1-1b-HiFluor488) was then dispensed, and plates were incubated at room temperature for 10 min. The plates were measured on a ViewLux plate reader for fluorescence polarization signal using a 480/20 nM nm excitation filter and 540/25 nM nm S and P emission filters with a 20 second exposure. The %Activity was determined from the corrected fluorescence polarization values. Unlabeled Pin1-1c peptide was used as a control (3.5 mM two-fold serial; 20 uM final concentration) along with a 1x (0.3 uM) and 0x (no-enzyme) Pin1 enzyme control to normalize %Activity of identified inhibitors; 0x enzyme values corresponded to 100%Activity (full inhibition), while 1x Pin1 enzyme values were used to normalize 0%Activity (no inhibition).
Concentration-response curves were fitted to the signals arising from the resulting fluorescence polarization. The concentration-effect curves were then classified based on curve quality (r2), response magnitude and degree of measured activity, and compounds were subsequently categorized based on their curve class.
Keywords: Peptidyl prolyl isomerase, Pin1, fluorescence polarization, MLSMR, MLPCN, NIH Roadmap, qHTS, NCGC

Sequence of Peptidyl-prolyl cis-trans isomerase NIMA-interacting 1 (Homo sapiens) (Q13526 whole entry, looked up): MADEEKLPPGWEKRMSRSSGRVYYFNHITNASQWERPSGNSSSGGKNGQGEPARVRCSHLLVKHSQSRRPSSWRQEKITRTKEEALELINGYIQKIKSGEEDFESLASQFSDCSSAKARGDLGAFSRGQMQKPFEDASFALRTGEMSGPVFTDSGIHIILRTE

activity, negative = inhibition, inactive:
COc1ccc(C2/C=C\CN(C(=O)c3ccc(C)cc3)C(Cc3ccccc3)C(=O)N2Cc2ccc(F)cc2)cc1 (stereo unspecified), O=C1NS(=O)(=O)c2ccccc21, COc1ccc(N2CCN(C(=O)c3c(C)oc4nc(C)nc(N5CCCC5)c34)CC2)cc1, CN1CCOc2cc(S(=O)(=O)N3CCN(S(=O)(=O)c4c(F)cccc4F)CC3)cnc21, COc1ccccc1CNC(=O)c1ccc(NC(=O)N2CC(C)Sc3ccccc32)cc1 (stereo unspecified), COc1ccc(OC)c(NC(=O)CN2CCCN(Cc3cc(C)ccc3C)S2(=O)=O)c1, C=C1CCN(C(CC(C)C)C(=O)N2CCOCC2)S(=O)(=O)c2ccccc21 (stereo unspecified), Cc1ccc(S(=O)(=O)NC(N)=NCCC[C@@H](NC(=O)CNC(=O)c2ccccc2)C(=O)Nc2cc(C(F)(F)F)ccc2Cl)cc1, CCN(CC)/[N+]([O-])=N/Oc1cc(O/[N+]([O-])=N/N2CCCC2CO)c([N+](=O)[O-])cc1[N+](=O)[O-] (stereo unspecified), COc1ccccc1/C=C/c1nc(C#N)c(NC(C)c2ccccc2)o1 (stereo unspecified), CC(=O)N1c2ccccc2CC1C(=O)N1CCN(c2ccc(F)cc2)CC1 (stereo unspecified), COc1ccc(Cl)cc1NC(=O)CSc1nc2ccccc2c2nc(-c3ccccc3)nn12, COC(=O)c1cnn(-c2ccc(C(=O)Nc3ccc(OC(F)(F)F)cc3)cc2)c1N, COc1cc(OC)c2c(C)cc(=O)oc2c1C(CCN1CCCCC1)c1ccc(N(C)C)cc1 (stereo unspecified), C=CCNC(=O)c1ccc2nc(-c3ccco3)c(-c3ccco3)nc2c1, CC(CNC(=O)c1nnc(Cc2cccc(F)c2)o1)c1ccccc1 (stereo unspecified), Cc1ccc(S(=O)(=O)CCC(=O)OCC(=O)N(C)C2CCS(=O)(=O)C2)cc1 (stereo unspecified), COc1ccc(N2CCN(S(=O)(=O)c3ccc4c(c3)CC(=O)N4)CC2)cc1, COc1ccc(CNC(=O)COCc2cc(-c3cccs3)on2)cc1OC, COc1ccc(CN(Cc2ccccc2)C(=O)c2ccc(O)cc2)cc1COc1ccc(NC(C)=O)cc1, COc1ccc(C2=Nn3c(nnc3-c3ccccc3O)SC2)cc1, CCC(=O)Nc1ccccc1-c1nc2ccccc2n(CC(=O)Nc2ccc(C)c(C)c2)c1=O, O=C1CC(c2ccccc2)CC2=C1C(c1ccco1)n1nc(C(F)(F)F)nc1N2 (stereo unspecified), O=C(O)c1ccc2c(c1)N(Cc1ccc(F)cc1)C(=O)c1ccccc1S2=O (stereo unspecified), CC(=O)N1CCCc2ccc(NS(=O)(=O)c3ccc(F)cc3F)cc21, COc1ccc(C2Nc3ccccc3C(=O)N2Cc2ccc(Cl)cc2)cc1COc1ccc(NC(C)=O)cc1 (stereo unspecified), O=[S+]([O-])(c1ccc2c(c1)OCCO2)N1CCN([S+](=O)([O-])c2c(Cl)cc(Cl)cc2Br)CC1, O=S(=O)(c1ccc2c(c1)OCCO2)N1CCN(S(=O)(=O)c2cc(F)ccc2F)CC1, CCCCS(=O)(=O)c1oc(-c2cccs2)nc1S(=O)(=O)c1ccccc1, Cc1cc(C)cc(NC(=O)CSc2nc(=O)n(CCN3CCOCC3)c3c2CCC3)c1, Cc1ccc2sc(N(Cc3cccnc3)C(=O)C3COc4ccccc4O3)nc2c1C (stereo unspecified), Cc1ccc(Nc2c(-c3ccc(Cl)cc3)nc3sccn23)c(C)c1, CC(=O)Nc1ccc(S(=O)(=O)N2N=NC3C2C2CC4C3(CN(C(=O)OC(C)(C)C)S4(=O)=O)O2)cc1 (stereo unspecified), Cc1cccc2c1-c1sc(C(=O)Nc3ccc(F)cc3F)cc1CO2, COc1ccc(Br)cc1C1C2C=CCC(C)C2C(=O)N1Cc1ccccc1 (stereo unspecified), COc1ccc(C2Nc3ccccc3C(=O)N2Cc2ccc(CNC(=O)CO)cc2)cc1COc1ccc(NC(C)=O)cc1 (stereo unspecified), CCCN1CCC(=O)N(C(CSc2ccc(OC)cc2)Cc2ccccc2)CC1 (stereo unspecified), COc1ccc(C2Nc3ccccc3C(=O)N2Cc2ccccc2)cc1COc1ccc(C(N)=O)cc1 (stereo unspecified), CCOC(=O)c1c(N)n(-c2cccc(C)c2C)c2nc3ccccc3nc12, CC(C)Oc1cccc(-c2cnc(N3CCC(C(N)=O)CC3)s2)c1, CCc1ccccc1NC(=O)N1CCC2(CC1)Oc1ccccc1C(=O)N2Cc1ccccc1F, N#Cc1ccc(OC2=NS(=O)(=O)c3ccccc32)cc1, Cc1nn2c(=O)cc(COC(=O)c3ccccc3NC(=O)COc3ccccc3C)nc2s1, CC1CCC2(CC1)N=C(c1ccccc1)C(=O)N2CC(=O)Nc1ccc(F)c(Cl)c1 (stereo unspecified), Cn1nnnc1Sc1ncnc2scc(-c3ccccc3[N+](=O)[O-])c12, Cc1cccc(N2CCN(S(=O)(=O)c3ccc4[nH]c5c(c4c3)CCCCC5)CC2)c1C, C=C1CCN(C(CC(C)C)C(=O)NCc2cc(OC)c(OC)c(OC)c2)S(=O)(=O)c2ccccc21 (stereo unspecified), COc1ccc(OCc2ccc(-c3nc(C#N)c(N4CCN(c5ccccc5)CC4)o3)o2)cc1, O=C(Cn1c(-c2cccs2)cc2ccccc21)NCCc1ccc(Cl)cc1, Cc1cc(C)n2ncc(C(=O)Nc3cccc(C#N)c3)c2n1 1.24% [at 28.7 µM], O=C(CC1Oc2ccc(Cl)cc2NC1=O)NCc1ccccc1 (stereo unspecified), CC(Nc1ncnc2ccc(-c3ccc4c(c3)OCO4)cc12)c1ccco1 (stereo unspecified), COc1ccc(-c2onc(C)c2C)cc1S(=O)(=O)NCc1cccs1, COc1ccc(OC)c(NC(=O)C2CCN(S(=O)(=O)c3ccc(C)cc3)CC2)c1, CCOc1ccccc1CNC(=O)c1ccc2c(c1)nc1n2CCC(C)C1 (stereo unspecified), O=C1CCCC2=C1[C@@]1(CCC(c3ccccc3)C1)N=C(Nc1nc3ccccc3o1)N2 (stereo partly specified), CCc1cccc(C)c1NS(=O)(=O)c1ccc(-c2cc(C)no2)s1, COc1cccc(C(=O)NC2CCN(C#N)CC2)c1, COc1ccc(CNC(=O)c2ccc3c(c2)nc2n3CCOC2)c(OC)c1, Cc1cccc(S(=O)(=O)c2cn(Cc3ccccc3)c3cc(N4CCOCC4)c(F)cc3c2=O)c1, Cc1ccc(C)c(N2CCN(C(=O)C3CCC(CNS(=O)(=O)c4cccs4)CC3)CC2)c1 (stereo unspecified)

From PubChem BioAssay AID504891 (National Center for Advancing Translational Sciences (NCATS), 2011)
